SMILES strings stand for the structures. Records with an inconclusive call do not appear. A number with no mark means an inactive call. The call rests on the fitted dose curve; in most records, active means well fitted inhibition curve with a large enough effect; inconclusive means small, poorly fitted or top-dose-only effect; inactive means flat fitted curve, though single readings scatter. Where a SMILES comes first, the peptide text is derived from it. Bridges are numbered along the chain shown (N, C = ends). [ ]: non-standard residue; d: D form. hArg = N=C(N)NCCCC[C@H](N)C(=O)O; Mpa = O=C(O)CCS

The first test can be described thus: qHTS profiling for inhibitors of Plasmodium falciparum proliferation (AID 504749).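 Further: 0% = DMSO vehicle and full inhibition = artemisinin control; nearly all actives have a fitted effect of over 60% in size.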 The following applies: P. falciparum in erythrocytes, SYBR Green DNA, 72 h; at 12.8 µM (top of the series); parasite line A. The method in brief:
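Three-day growth assay of blood-stage parasites in erythrocytes (0.3% parasitemia, 2.5% hematocrit) at 37 C, 5% CO2, quantified by SYBR Green DNA staining after overnight detergent lysis.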
For orientation: qHTS replaces the single test concentration by a dilution series.
As for `COc1ccc2cc(CCC(C)=O)ccc2c1`, the activity, negative = inhibition is 8.55%.

On to `Cc1c(NC(=O)c2cccnc2)c(=O)n(-c2ccccc2)n1C`, for which the activity, negative = inhibition was 17.3%.

For the compound `NCc1ccc(S(N)(=O)=O)cc1`, the activity, negative = inhibition is 6.73%.

Regarding `CCS(=O)(=O)CCn1c([N+](=O)[O-])cnc1C`, the activity, negative = inhibition was -2.71%.

For `COc1ccc(NS(=O)(=O)c2ccc(N)cc2)nn1`, the activity, negative = inhibition was 2.8%.

The same test, now with this note: P. falciparum in erythrocytes, SYBR Green DNA, 72 h; at 12.8 µM (top of the series); parasite line B.
For `COc1ccc2cc(CCC(C)=O)ccc2c1`, the activity, negative = inhibition is 1.23%.

`Cc1c(NC(=O)c2cccnc2)c(=O)n(-c2ccccc2)n1C`: the activity, negative = inhibition was 5.39%.

For the compound `NCc1ccc(S(N)(=O)=O)cc1`, the activity, negative = inhibition is 11%.

On to `CCS(=O)(=O)CCn1c([N+](=O)[O-])cnc1C`, for which the activity, negative = inhibition was -11.1%.

As for `COc1ccc(NS(=O)(=O)c2ccc(N)cc2)nn1`, the activity, negative = inhibition was 13.5%.

Still in this test, the particulars now being: P. falciparum in erythrocytes, SYBR Green DNA, 72 h; at 28.7 µM (top of the series); parasite line A.
As for `CCCCCCCC(=O)OCC(COC(=O)CCCCCCC)OC(=O)CCCCCCC`, the activity, negative = inhibition was 4.54%.

For the compound `COc1nccnc1NS(=O)(=O)c1ccc(N)cc1`, the activity, negative = inhibition is 0.889%.

`Nc1ccc(S(=O)(=O)c2ccc(N)cc2)cc1`: the activity, negative = inhibition is 2.8%.

With `O=C(O)c1ccc(OCCCOc2ccc(C(=O)O)cc2)cc1`, the activity, negative = inhibition was 0.28%.

On to `Cc1cccc(C)c1NC(=O)CC12CCCN1CCC2`, for which the activity, negative = inhibition was 2.82%.

`C[C@H]1COc2c(C3(N)CC3)c(F)cc3c(=O)c(C(=O)O)cn1c23`: the activity, negative = inhibition is -1.84%.

As for `CC(C)=CCC/C(C)=C/CO`, the activity, negative = inhibition is -3.97%.

As for `CC(=O)Oc1cccc(O)c1`, the activity, negative = inhibition was 4.48%.

Consider `COc1ccc(C(=O)NCc2ccc(OCCN(C)C)cc2)cc1OC`, for which the activity, negative = inhibition is -0.299%.

Consider `CCOc1cc(NC(C)=O)ccc1C(=O)OC`, for which the activity, negative = inhibition was 4.89%.

Take `CCN1CC(CCN2CCOCC2)C(c2ccccc2)(c2ccccc2)C1=O` (stereo not drawn): the activity, negative = inhibition was 10.7%.

With `NC(=O)[C@@H]1CSSCCC(=O)N[C@@H](CCCCN=C(N)N)C(=O)NCC(=O)N[C@@H](CC(=O)O)C(=O)N[C@@H](Cc2c[nH]c3ccccc23)C(=O)N2CCC[C@H]2C(=O)N1` ([Mpa][hArg]GDWPC-NH2; disulfide 1-7), the activity, negative = inhibition is -6.16%.

As for `CC(=O)N[C@@H](Cc1ccc(O)cc1)C(=O)O`, the activity, negative = inhibition is 9.07%.

In the case of `C[C@@H]1O[C@@H](OC[C@H]2O[C@@H](Oc3c(-c4ccc(O)c(O)c4)oc4cc(O)cc(O)c4c3=O)[C@H](O)[C@@H](O)[C@@H]2O)[C@H](O)[C@H](O)[C@H]1O`, the activity, negative = inhibition was 3.3%.

For `CC(CSC(=O)c1ccccc1)C(=O)N1C[C@@H](Sc2ccccc2)C[C@H]1C(=O)O` (stereo partly drawn), the activity, negative = inhibition is 13%.

For the compound `O[C@@H]1CO[C@H]2[C@@H]1OC[C@@H]2O`, the activity, negative = inhibition is 8.49%.

For `NC(=O)CCCCC1CCSS1` (stereo not drawn), the activity, negative = inhibition is -3.84%.

Consider `Cc1c(I)c(=O)n(-c2ccccc2)n1C`, for which the activity, negative = inhibition was 2.47%.

On to `O=C(O)CCCCC1CCSS1` (stereo not drawn), for which the activity, negative = inhibition is 5.2%.

For `O=C(OOC(=O)c1ccccc1)c1ccccc1`, the activity, negative = inhibition was -10.4%.

With `CCCCCCCCCCC(CO)CCCCCCCC` (stereo not drawn), the activity, negative = inhibition is -1.63%.

For `CN(C/C=C/C#CC(C)(C)C)Cc1cccc2ccccc12`, the activity, negative = inhibition is -1.32%.

Still in this test, the particulars now being: P. falciparum in erythrocytes, SYBR Green DNA, 72 h; at 28.7 µM (top of the series); parasite line B.
As for `O=C(c1ccccc1)C(O)c1ccccc1` (stereo not drawn), the activity, negative = inhibition was -14.9%.

For `COc1nccnc1NS(=O)(=O)c1ccc(N)cc1`, the activity, negative = inhibition was -0.327%.

Turning to `Nc1ccc(S(=O)(=O)c2ccc(N)cc2)cc1`, the activity, negative = inhibition is 7.07%.

Regarding `O=C(O)c1ccc(OCCCOc2ccc(C(=O)O)cc2)cc1`, the activity, negative = inhibition is 9.9%.

For `Cc1cccc(C)c1NC(=O)CC12CCCN1CCC2`, the activity, negative = inhibition was 0.226%.

Consider `C[C@H]1COc2c(C3(N)CC3)c(F)cc3c(=O)c(C(=O)O)cn1c23`, for which the activity, negative = inhibition is -23.2%.

Turning to `CC(=O)Oc1cccc(O)c1`, the activity, negative = inhibition is 12.6%.

With `COc1ccc(C(=O)NCc2ccc(OCCN(C)C)cc2)cc1OC`, the activity, negative = inhibition was -0.981%.

As to `CCOc1cc(NC(C)=O)ccc1C(=O)OC`, the activity, negative = inhibition was 12.8%.

`CCN1CC(CCN2CCOCC2)C(c2ccccc2)(c2ccccc2)C1=O` (stereo not drawn): the activity, negative = inhibition is -5.11%.

As to `NC(=O)[C@@H]1CSSCCC(=O)N[C@@H](CCCCN=C(N)N)C(=O)NCC(=O)N[C@@H](CC(=O)O)C(=O)N[C@@H](Cc2c[nH]c3ccccc23)C(=O)N2CCC[C@H]2C(=O)N1` ([Mpa][hArg]GDWPC-NH2; disulfide 1-7), the activity, negative = inhibition is 11.6%.

For `CC(=O)OC[C@H]1O[C@@](COC(C)=O)(O[C@H]2O[C@H](COC(C)=O)[C@@H](OC(C)=O)[C@H](OC(C)=O)[C@H]2OC(C)=O)[C@@H](OC(C)=O)[C@@H]1OC(C)=O`, the activity, negative = inhibition is 21.3%.

Take `CC(=O)N[C@@H](Cc1ccc(O)cc1)C(=O)O`: the activity, negative = inhibition was 9.16%.

For `C[C@@H]1O[C@@H](OC[C@H]2O[C@@H](Oc3c(-c4ccc(O)c(O)c4)oc4cc(O)cc(O)c4c3=O)[C@H](O)[C@@H](O)[C@@H]2O)[C@H](O)[C@H](O)[C@H]1O`, the activity, negative = inhibition was 8.33%.

On to `CC(CSC(=O)c1ccccc1)C(=O)N1C[C@@H](Sc2ccccc2)C[C@H]1C(=O)O` (stereo partly drawn), for which the activity, negative = inhibition is 2.24%.

Regarding `O[C@@H]1CO[C@H]2[C@@H]1OC[C@@H]2O`, the activity, negative = inhibition was 1.12%.

Take `NC(=O)CCCCC1CCSS1` (stereo not drawn): the activity, negative = inhibition is -4.11%.

As for `O=C(O)CCCCC1CCSS1` (stereo not drawn), the activity, negative = inhibition was 12.3%.

For `O=C(OOC(=O)c1ccccc1)c1ccccc1`, the activity, negative = inhibition is 7.71%.

As for `CCCCCCCCCCC(CO)CCCCCCCC` (stereo not drawn), the activity, negative = inhibition was 6.03%.

Regarding `CN(C/C=C/C#CC(C)(C)C)Cc1cccc2ccccc12`, the activity, negative = inhibition was -6.19%.

For the origin of these results see PubChem BioAssay (NCATS).
